Reference: PubChem BioAssay (NCI)
This is part of a sample that, as a whole, favours compounds with a hit. Of some 79,000 tested, about 15% had one in any assay. Rule as the data show it: active = growth inhibition above about 70%; inactive = the rest. Where a SMILES comes first, the peptide text is derived from it. [ ]: non-standard residue; d: D form. The star is where a group is joined. ξ: configuration not given here. Cbz = O=C(OCc1ccccc1)*; ξNva = CCCC(N)C(=O)O

Tests used:
[1] = NCI Yeast Anticancer Drug Screen. Data for the rad50 strain (AID 155);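 also: 0% = growth of vehicle-only cultures of the same strain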; conditions: S. cerevisiae rad50 strain growth inhibition; at 50.0 µM; stronger effect = higher value
Summary of the method: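 Readout: growth inhibition relative to vehicle-treated cultures. Compound exposure was carried out in a genetically defined yeast strain deficient in DNA damage repair.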

[2] = NCI Yeast Anticancer Drug Screen. Data for the mec2-1 strain (AID 157); conditions: S. cerevisiae mec2-1 strain, at 50.0 µM, stronger effect = higher value
Summary of the method: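 Test agents were screened against the mec2-1 yeast strain, with defined DNA repair or cell cycle alteration. Growth was scored as inhibition against vehicle-only controls.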

[3] = NCI Yeast Anticancer Drug Screen. Data for the sgs1 mgt1 strain (AID 161);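 also: 0% = growth of cultures given vehicle only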; conditions: S. cerevisiae sgs1 mgt1 strain, at 50.0 µM, stronger effect = higher value
Summary of the method: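 Inhibition of yeast growth, normalised to vehicle-treated controls, is reported for a strain bearing genetic alterations in DNA damage repair.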

[4] = NCI Yeast Anticancer Drug Screen. Data for the cln2 rad14 strain (AID 165);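 also: 0% = growth equal to vehicle treated cultures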; conditions: S. cerevisiae cln2 rad14 strain, at 50.0 µM, stronger effect = higher value
Summary of the method: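 Growth of compound-exposed yeast (cln2 rad14 genotype) measured and expressed as inhibition relative to vehicle.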

[5] = NCI Yeast Anticancer Drug Screen. Data for the bub3 strain (AID 167); conditions: S. cerevisiae bub3 mutant strain, at 50.0 µM, stronger effect = higher value
Summary of the method: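 Readout: yeast growth inhibition, expressed relative to vehicle-only wells. The test organism is a mutant strain from a panel with lesions in DNA repair or checkpoint genes.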

[6] = NCI Yeast Anticancer Drug Screen. Data for the mlh1 rad18 strain (AID 175); conditions: S. cerevisiae mlh1 rad18 strain growth inhibition; at 50.0 µM; stronger effect = higher value
Summary of the method: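 In this whole-cell yeast screen, a strain with altered DNA damage repair is challenged with compound, and its growth is measured against matched vehicle-treated controls.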

Measured: growth inhibition

CC(C)=Cc1cc(CCC/C(C)=C/Cc2c(O)cc(C)c(C(=O)O)c2O)co1
inactive: [1] -9% | [2] -25.9% | [3] -1.75% | [4] -6.55% | [5] -18.9% | [6] -15.2%

N=C1N=Nc2nc(C(C(=O)c3ccc(O)cc3O)c3nc4n(c3O)C(=N)N=N4)c(O)n21 (stereo not given)
inactive: [1] 2.35% | [2] -4.3% | [3] 7.15% | [4] -24% | [5] -15.3% | [6] -2.4%

CSc1cc(/C=C/c2ccccc2)ccc1[N+](=O)[O-]
inactive: [1] 1.65% | [2] 0.95% | [3] 4.95% | [4] 15% | [5] 14.3% | [6] 4.45%

C/C(=N\N=P(c1ccccc1)(c1ccccc1)c1ccccc1)C(C)(C)C
inactive: [1] 8.35% | [2] 10.2% | [3] 1.75% | [4] 11.9% | [5] 4.5% | [6] 31.7%

Cc1c(-c2ccccc2)nnn1-c1ccc(F)c(Cl)c1
inactive: [1] -16.4% | [2] -27.1% | [3] -8.75% | [4] -10.4% | [5] 6.95% | [6] -12.4%

O/N=C/c1ccccc1O
inactive: [1] 14.9% | [2] -19.1% | [3] -0.3% | [4] 9.65% | [5] -7.85% | [6] 10.2%

CN(C)Cc1ccccc1O
inactive: [1] 4.15% | [2] 17.6% | [3] -3.6% | [4] -17.6% | [5] 5.65% | [6] -51.5%

N#CSCc1c(Cl)c(Cl)c(CSC#N)c(Cl)c1Cl
inactive: [1] -13.8% | [2] -7.15% | [3] 2.15% | [4] -18.9% | [5] 5.85% | [6] -12.4%

O=C(O)c1ccc(Cl)cc1[N+](=O)[O-]
inactive: [1] 23.4% | [2] -8.5% | [3] 21.6% | [4] 19.9% | [5] 0.5% | [6] 25.1%

CO[C@@H]1C=C[C@@]23c4cc5c(cc4CN(C[C@@H]2O)[C@H]3C1)OCO5
inactive: [1] 3.95% | [2] -26.1% | [3] -11.9% | [4] 14.8% | [5] -16.1% | [6] -59.4%

O=C(O)c1ccccc1CC(Cc1ccccc1)C(=O)O (stereo not given)
inactive: [1] -14.7% | [2] -3.4% | [3] -10.9% | [4] -8.5% | [5] -12.4% | [6] 14%

CCCCCCCCCC(=O)N(C)OC
inactive: [1] 6.1% | [2] 4.3% | [3] 7.05% | [4] 1.3% | [5] -4.6% | [6] 18.1%

O=C1c2cccc3cc([N+](=O)[O-])cc(c23)C(=O)N1Cc1cccnc1
inactive: [1] 42.5% | [2] 15.6% | [3] 38.6% | [4] 19% | [5] 10.5% | [6] 10.8%

COc1nn(C)c(=O)c2cccnc12
inactive: [1] -2.05% | [2] 7.6% | [3] -3.1% | [4] -6.25% | [5] 12.6% | [6] 1.2%

O=C1CN(c2ccccc2)C(=O)CN1/N=C/c1ccc(O)c(O)c1
inactive: [1] -35.2% | [2] 8.75% | [3] -3.25% | [4] 12.7% | [5] -2.55% | [6] -11.2%

Cc1c2c(cc3c1CCC1(C)C3CCC1C(C)/C=C/C(C)C(C)C)CC(O)CC2 (stereo not given)
inactive: [1] 6.65% | [2] 11.8% | [3] 2.6% | [4] -0.2% | [5] -3% | [6] 20.5%

C=C1C(C(=O)O)C1C(=O)O (stereo not given)
inactive: [1] 4.2% | [2] -11.8% | [3] 20.4% | [4] 3.6% | [5] 2.9% | [6] -2.25%

COC1=C(OC)C(=O)c2cc(SC)c(=O)c(SC)cc2C1=O
inactive: [1] -54.8% | [2] -29.2% | [3] -40.5% | [4] -22.1% | [5] -54.6% | [6] -60.2%

O=C1c2ccccc2C(=O)N1CNc1ccccc1S
inactive: [1] 13.2% | [2] 5.1% | [3] 19.6% | [4] 28.4% | [5] 22.1% | [6] -8%

Cc1cc(N2CCCCC2)nc2ccccc12
inactive: [1] 4.95% | [2] -4.4% | [3] -18.6% | [4] -3.9% | [5] -1.85% | [6] 9.25%

O=C(O)C(CS)(c1ccccc1)c1ccccc1
inactive: [1] 0.65% | [2] 8.25% | [3] 7.7% | [4] 5.95% | [5] -2.85% | [6] 11.4%

CC(C)(C)c1cc(O)c(C(=O)O)cc1O
inactive: [1] 39.6% | [2] 29.6% | [3] 44.8% | [4] 17.6% | [5] -3.9% | [6] 33.9%

O=C1COCC(=O)N1
inactive: [1] 7.35% | [2] -22% | [3] 8.85% | [4] -1.95% | [5] 0.05% | [6] -0.2%

Clc1ccc(C(Cl)(Cl)C(Cl)(Cl)Cl)cc1
inactive: [1] 6.65% | [2] 40.4% | [3] -2.15% | [4] -61.2% | [5] 40% | [6] 44.1%

O=C(O)CNC(=O)NNc1ccccc1
inactive: [1] -4.75% | [2] -7.6% | [3] -11% | [4] 28.3% | [5] -10.3% | [6] -12.7%

Nc1ncc([N+](=O)[O-])c(N)n1
inactive: [1] 2.75% | [2] 5.45% | [3] 7.75% | [4] 0.7% | [5] -13.8% | [6] 15.9%

COc1ccc(C2=CN(S(=O)(=O)c3ccc(C)cc3)CCc3ccccc32)cc1
inactive: [1] -31.4% | [2] -10.9% | [3] -31.8% | [4] -59.8% | [5] -6.6% | [6] -23.7%

Oc1ccc(-c2ccc(Br)cc2)cc1
inactive: [1] -25.1% | [2] -6% | [3] -14.4% | [4] -2% | [5] -31.8% | [6] -14.8%

CC(O)CN1CCCC1 (stereo not given)
inactive: [1] 5.75% | [2] -21.9% | [3] -4% | [4] 6.2% | [5] 0.6% | [6] 9.35%

CS[C@]12C(=O)C[C@@]3(C)[C@@H](CC[C@]3(O)C(=O)CO)[C@@H]1CCC1=CC(=O)CC[C@@]12C
inactive: [1] -2.2% | [2] -24% | [3] -15.9% | [4] 28.7% | [5] -54.8% | [6] -20.4%

C/C(Cc1ccccc1)=N\NS(=O)(=O)c1ccc(C)cc1
inactive: [1] 44.4% | [2] -2.15% | [3] 35.9% | [4] 8.85% | [5] 1.1% | [6] 34.6%

CC1(C)CC2(CC(C)(C)N1O)NC(=O)OC2=O
inactive: [1] 2.5% | [2] -5.3% | [3] -1.05% | [4] -18.6% | [5] -23.1% | [6] 1.3%

O=C1CSc2nc3ccc(Br)cc3c(=O)n21
inactive: [1] 16% | [2] 9.1% | [3] 11.2% | [4] -19.4% | [5] 18.6% | [6] 20.9%

O=C(O)CCSSCCC(=O)O
inactive: [1] 7.25% | [2] 6.5% | [3] 10.8% | [4] -1.65% | [5] -4.1% | [6] 10.8%

O=C(O)c1c(Cl)c(Cl)c(Cl)c(Cl)c1C(=O)Nc1cccc(C(F)(F)F)c1
inactive: [1] -9.55% | [2] 10.2% | [3] -8.8% | [4] -7.35% | [5] -1.7% | [6] -14.7%

CCCC(NC(=O)OCc1ccccc1)C(=O)NCC(=O)NCC(=O)OC (stereo not drawn) (Cbz-[ξNva]-Gly-Gly-OMe)
inactive: [1] -30.8% | [2] 0.15% | [3] 12.2% | [4] 30.9% | [5] 0.5% | [6] 11.3%

Oc1ccc(Cl)cc1/C=N\NC(=S)Nc1ccc2cn[nH]c2c1
inactive: [1] -2.7% | [2] 10.1% | [3] 13.9% | [4] -39.4% | [5] 20.8% | [6] 11.3%

O=C(NCCN1CCCC1)Nc1ccccc1
inactive: [1] -3.2% | [2] -20.2% | [3] -17.2% | [4] -47.7% | [5] 2.3% | [6] 8.45%

CCN(CC)c1ccc2c(C)c(Cc3ccccc3)c(=O)oc2c1
inactive: [1] 1.8% | [2] -22.8% | [3] 24.6% | [4] 7.7% | [5] 31.9% | [6] 0.7%

COc1ccc(C)cc1N=NC1C(=O)N(C(=O)CC(=O)Nc2ccccc2OC)N=C1c1ccccc1 (stereo not given)
inactive: [1] 12.8% | [2] -1.5% | [3] -7.4% | [4] 6.55% | [5] 2.35% | [6] 15.3%
